Results filed as inconclusive are left out. Unmarked numbers belong to inactive results. The source made the active and inactive calls. The call rests on the fitted dose curve; in most records, active means well fitted curve in the direction sought with a large enough effect; inconclusive means small, poorly fitted or top-dose-only effect, or another doubt; inactive means no such curve, though single readings can be large; an effect the other way counts as inactive or inconclusive.

From PubChem BioAssay (NCATS) come the findings set out here.

Experiment [1] concerns the target Rap guanine nucleotide exchange factor 3 (Homo sapiens) (UniProt O95398). The experiment can be described thus: Confirmatory qHTS for agonist of cAMP-regulated guanine nucleotide exchange factor 3 (EPAC1) (AID 1645881).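 Further: EPAC1 catalysed release of BODIPY-GDP from Rap1B seen as fluorescence loss; 100% = effect of cAMP agonist control; nearly all actives have a fitted effect of over 75% in size.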
Experiment [2] has as its target Rap guanine nucleotide exchange factor 4 (Homo sapiens) (UniProt Q8WZA2). As to the kind of experiment: Confirmatory qHTS for agonist of cAMP-regulated guanine nucleotide exchange factor 4 (EPAC2) (AID 1645884).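 Further: nucleotide exchange releases bodipy-GDP from Rap1 and this lowers its fluorescence; on the % scale 0 is the no-effect control and ±100 the full control effect; nearly all actives have a fitted effect of over 65% in size.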 Background: qHTS replaces the single test concentration by a dilution series.
Experiment [3] concerns the target Rap guanine nucleotide exchange factor 3 (Homo sapiens) (UniProt O95398). The experiment can be described thus: Counterscreen qHTS for agonist of cAMP-regulated guanine nucleotide exchange factor 3 (EPAC1) (AID 1645889). Further: % of control where 0% means no effect; nearly all actives have a fitted effect of over 40% in size. A digest of the protocol:
(§1)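 Measured: fluorescence of BODIPY-GDP bound to Rap1B, which falls as exchange proceeds. Conditions include 50 uM competing GDP, 5 and 30 min reads, and a later cAMP challenge for antagonist detection.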
(In general: Counterscreens check selectivity or assay interference.)

Experiment [4] has the same target. The experiment can be described thus: Counterscreen qHTS for antagonist of cAMP-regulated guanine nucleotide exchange factor 3 (EPAC1) (AID 1645888).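 Further: fluorescence loss as bound BODIPY-GDP is released from Rap1B; % of control where 0% means no effect.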 Summed up: as §1
The nature of experiment [5]: qHTS for Inhibitors of the vitamin D receptor (VDR): Hit Validation using a Texas Red Assay (AID 602201). Further: potency means the concentration at half of the fitted maximal effect. Summed up: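 Fluorescence polarization (Ex 595/Em 615 nm) of Texas Red (7 nM) with 1.5 uM VDR-LBD and LG19078 (final concentrations). Compounds were incubated for 2 hours at room temperature.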

Sequence of Rap guanine nucleotide exchange factor 3 (Homo sapiens) (O95398 whole entry, looked up): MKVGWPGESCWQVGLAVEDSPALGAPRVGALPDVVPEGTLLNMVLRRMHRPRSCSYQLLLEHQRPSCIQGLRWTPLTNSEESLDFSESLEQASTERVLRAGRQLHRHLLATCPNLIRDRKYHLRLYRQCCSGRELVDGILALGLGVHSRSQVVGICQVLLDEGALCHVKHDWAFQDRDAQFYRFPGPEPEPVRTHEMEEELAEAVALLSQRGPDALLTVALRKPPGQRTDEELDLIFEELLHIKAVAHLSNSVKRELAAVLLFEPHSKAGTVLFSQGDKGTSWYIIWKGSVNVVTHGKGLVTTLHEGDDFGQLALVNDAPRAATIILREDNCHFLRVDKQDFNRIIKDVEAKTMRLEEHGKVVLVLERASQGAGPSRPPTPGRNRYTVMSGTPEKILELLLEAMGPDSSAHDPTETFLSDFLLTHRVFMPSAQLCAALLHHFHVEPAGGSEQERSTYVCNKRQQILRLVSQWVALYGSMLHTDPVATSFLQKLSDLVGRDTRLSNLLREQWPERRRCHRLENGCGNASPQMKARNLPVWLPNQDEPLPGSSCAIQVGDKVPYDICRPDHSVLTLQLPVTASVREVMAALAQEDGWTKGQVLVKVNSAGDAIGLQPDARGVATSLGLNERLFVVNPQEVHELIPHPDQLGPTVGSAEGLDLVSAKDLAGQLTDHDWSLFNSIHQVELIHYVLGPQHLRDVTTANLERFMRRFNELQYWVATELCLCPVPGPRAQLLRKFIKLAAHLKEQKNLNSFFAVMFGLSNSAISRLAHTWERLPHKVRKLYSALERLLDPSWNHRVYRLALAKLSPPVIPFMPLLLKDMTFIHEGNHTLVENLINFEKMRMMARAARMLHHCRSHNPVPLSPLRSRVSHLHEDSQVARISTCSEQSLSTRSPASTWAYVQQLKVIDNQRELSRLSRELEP
Sequence of Rap guanine nucleotide exchange factor 4 (Homo sapiens) (Q8WZA2 whole entry, looked up): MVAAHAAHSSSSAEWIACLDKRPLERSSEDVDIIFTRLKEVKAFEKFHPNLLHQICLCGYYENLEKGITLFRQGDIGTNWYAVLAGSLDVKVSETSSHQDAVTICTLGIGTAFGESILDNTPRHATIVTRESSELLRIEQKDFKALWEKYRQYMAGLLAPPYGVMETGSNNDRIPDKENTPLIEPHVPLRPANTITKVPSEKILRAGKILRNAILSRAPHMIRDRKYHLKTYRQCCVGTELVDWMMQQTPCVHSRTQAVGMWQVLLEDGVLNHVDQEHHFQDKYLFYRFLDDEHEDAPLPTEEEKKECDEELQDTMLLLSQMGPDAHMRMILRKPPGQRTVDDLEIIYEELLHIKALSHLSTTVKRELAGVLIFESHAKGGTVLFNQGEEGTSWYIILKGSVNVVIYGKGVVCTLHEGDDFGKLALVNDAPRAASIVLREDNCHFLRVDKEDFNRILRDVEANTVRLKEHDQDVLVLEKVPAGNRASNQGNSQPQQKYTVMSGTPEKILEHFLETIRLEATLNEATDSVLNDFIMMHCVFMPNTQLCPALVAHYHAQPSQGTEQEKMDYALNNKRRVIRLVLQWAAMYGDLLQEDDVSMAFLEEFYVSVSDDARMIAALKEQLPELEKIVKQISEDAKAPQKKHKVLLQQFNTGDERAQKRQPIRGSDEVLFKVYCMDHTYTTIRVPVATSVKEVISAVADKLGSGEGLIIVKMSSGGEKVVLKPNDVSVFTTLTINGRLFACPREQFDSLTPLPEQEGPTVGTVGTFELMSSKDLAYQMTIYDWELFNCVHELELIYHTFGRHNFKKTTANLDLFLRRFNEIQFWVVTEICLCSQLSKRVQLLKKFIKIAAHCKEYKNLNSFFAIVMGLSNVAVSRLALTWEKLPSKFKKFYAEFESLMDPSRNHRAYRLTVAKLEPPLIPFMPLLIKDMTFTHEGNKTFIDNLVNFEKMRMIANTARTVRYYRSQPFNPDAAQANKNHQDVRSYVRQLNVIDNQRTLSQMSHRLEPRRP

With `CCCOP(=O)(OCCC)C(Nc1cccc(C(F)(F)F)c1)c1ccc(C)cc1` (stereo unspecified), the Potency result in experiment [1], in experiment [2] and in experiment [3] was “inactive” in each case.

Turning to `Cn1c(N)c(C(=O)COC(=O)Cc2ccc(Cl)c(Cl)c2)c(=O)n(C)c1=O`, the Potency result in experiment [1], in experiment [2], in experiment [4] and in experiment [3] was “inactive” each time.

Take `COc1ccc(-c2cc(N)n(S(=O)(=O)c3c(F)c(F)c(F)c(F)c3F)n2)cc1OC`: the Potency in experiment [5] was 20 µM (active). Further, the Potency result in experiment [1] is “inactive”. Further, the activation in experiment [2] was 7.68% [at 17.1 µM, percent relative to cAMP agonist control]. In addition, the activity change, negative = inhibition in experiment [4] is 6.6% [at 30.8 µM].
